Compound activity from PubChem BioAssay.
Dicer inh: inhibitors of human Dicer processing of pre-microRNA. Q9UPY3. cat-ELCCA pre-miR-21 Dicer processing, chemiluminescence; hits give high values. z-score at 25 µM. 6% of 47,000 active. AID 1347074; in the data active = z-score above about 3, passing the limit was not always enough;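 also: plate controls were vehicle for no effect and no enzyme for full effect; higher signal means more uncleaved substrate so more Dicer inhibition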
Target sequence (Q9UPY3 whole entry, looked up): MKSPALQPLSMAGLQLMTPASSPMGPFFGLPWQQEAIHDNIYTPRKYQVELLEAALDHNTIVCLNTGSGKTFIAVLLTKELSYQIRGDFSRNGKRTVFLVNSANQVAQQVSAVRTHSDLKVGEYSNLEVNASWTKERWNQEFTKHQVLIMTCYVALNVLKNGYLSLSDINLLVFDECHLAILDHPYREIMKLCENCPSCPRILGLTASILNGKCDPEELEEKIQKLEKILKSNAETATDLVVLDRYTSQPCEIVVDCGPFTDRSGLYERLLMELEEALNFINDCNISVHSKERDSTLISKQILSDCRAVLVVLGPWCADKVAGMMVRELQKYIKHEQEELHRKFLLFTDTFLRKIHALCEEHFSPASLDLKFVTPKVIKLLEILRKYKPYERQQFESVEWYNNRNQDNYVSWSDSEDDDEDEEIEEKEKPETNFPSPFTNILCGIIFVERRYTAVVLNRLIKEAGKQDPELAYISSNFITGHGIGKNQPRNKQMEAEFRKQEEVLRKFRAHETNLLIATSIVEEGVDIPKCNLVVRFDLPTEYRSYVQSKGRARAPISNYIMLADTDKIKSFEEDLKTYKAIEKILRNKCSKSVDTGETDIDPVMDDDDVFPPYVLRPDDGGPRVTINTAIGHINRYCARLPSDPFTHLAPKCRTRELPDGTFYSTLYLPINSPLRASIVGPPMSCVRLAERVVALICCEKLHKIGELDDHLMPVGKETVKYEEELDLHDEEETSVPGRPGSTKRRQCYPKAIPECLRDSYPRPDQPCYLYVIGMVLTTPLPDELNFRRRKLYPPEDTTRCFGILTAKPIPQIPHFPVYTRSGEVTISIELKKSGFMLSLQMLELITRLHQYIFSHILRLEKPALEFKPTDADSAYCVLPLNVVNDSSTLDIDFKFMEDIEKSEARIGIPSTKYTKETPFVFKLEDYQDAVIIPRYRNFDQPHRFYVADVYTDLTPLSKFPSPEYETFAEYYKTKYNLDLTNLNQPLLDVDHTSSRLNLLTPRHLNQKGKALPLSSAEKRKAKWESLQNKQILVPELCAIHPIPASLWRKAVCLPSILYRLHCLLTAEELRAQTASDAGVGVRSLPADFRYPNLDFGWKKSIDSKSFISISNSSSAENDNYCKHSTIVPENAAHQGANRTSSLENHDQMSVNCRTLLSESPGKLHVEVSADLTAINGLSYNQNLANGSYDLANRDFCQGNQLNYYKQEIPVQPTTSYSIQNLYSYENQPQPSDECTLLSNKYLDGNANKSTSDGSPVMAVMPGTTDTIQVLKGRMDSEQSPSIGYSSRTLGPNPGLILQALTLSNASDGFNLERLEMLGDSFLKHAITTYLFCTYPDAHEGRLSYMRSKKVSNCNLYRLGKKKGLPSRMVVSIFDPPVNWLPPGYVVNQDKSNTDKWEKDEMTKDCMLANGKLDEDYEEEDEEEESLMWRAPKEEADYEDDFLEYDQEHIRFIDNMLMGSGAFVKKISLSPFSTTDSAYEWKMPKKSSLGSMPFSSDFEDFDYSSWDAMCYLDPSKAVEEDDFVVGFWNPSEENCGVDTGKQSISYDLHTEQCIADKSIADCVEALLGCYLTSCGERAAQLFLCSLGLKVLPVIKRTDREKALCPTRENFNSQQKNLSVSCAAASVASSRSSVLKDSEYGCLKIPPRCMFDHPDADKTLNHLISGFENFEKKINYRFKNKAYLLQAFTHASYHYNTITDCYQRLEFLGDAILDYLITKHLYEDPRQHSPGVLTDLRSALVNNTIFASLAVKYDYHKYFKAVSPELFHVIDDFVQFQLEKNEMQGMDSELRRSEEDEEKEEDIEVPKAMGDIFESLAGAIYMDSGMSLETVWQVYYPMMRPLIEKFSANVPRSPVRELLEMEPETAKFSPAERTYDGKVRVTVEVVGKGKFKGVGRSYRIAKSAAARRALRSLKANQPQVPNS
* = called active by the depositor. The full list was thinned out, with hits kept by preference.

SMILES | Dicer inh
Nc1ncc(-c2nnnn2-c2ccc(F)cc2)c(C(F)(F)F)n1 | 1.8
O=C(c1cc(-c2ccccc2)nc2ccccc12)N1CCOCC1 | 1.5
COc1ccccc1C1C(C#N)=C2N=C(N)c3ccccc3N2C2=C1C(=O)CC(C)(C)C2 (stereo not drawn) | 5*
Cc1nc(Nc2nc3ccccc3c(=O)[nH]2)nc2c(C)cccc12 | 4*
Cc1cccc(C(c2c[nH]c3ccccc23)c2c[nH]c3ccccc23)c1O | 1.2
Cc1ccc(/C(O)=C2/C(=O)C(=O)N(CCCN(C)C)C23C(=O)N(C)c2ccccc23)cc1F (stereo not drawn) | -0.29
CCOC(=O)c1sc(Nc2nc(C)c(CC)c(OC)n2)nc1C | 0.87
Cn1c(C(=O)N/N=C/c2cccs2)cnc1SCc1ccc(Cl)cc1 | -0.03
C=CCOC(=O)Oc1ccc2c(=O)c(Oc3ccc(CC)cc3)coc2c1 | 1.3
CSc1nc(Sc2ccccc2)c(C#N)c(Sc2ccccc2)n1 | -1.9
COC(=O)c1c(NC(=O)CCCC(=O)O)sc2c1CCC2 | 4.3*
Nc1nc(-c2ccc(Cl)cc2)cs1 | -4.2
O=c1[nH]cnc2c1oc1nc(-c3ccc(Cl)cc3)cc(-c3ccco3)c12 | 6.5*
CN(C)CCCNc1nc(-c2cccnc2)nc2ccccc12 | -2.4
CCCSc1nc2ccccc2c(=O)n1C1CCCCC1 | 0.01
Nc1ncnc2c1nc(N1CCCCC1)n2[C@H]1O[C@@H](CO)[C@H](O)[C@@H]1O | 0.94
Cc1nc(N)nc(N/N=C/c2ccccc2O)n1 | -3.9
O=C(CSc1ncn[nH]1)Nc1nccs1 | -1.1
COc1ccccc1C1Nc2ccccc2-c2nnc(SC)nc2O1 (stereo not drawn) | -0.54
Cc1c(CN2CCc3ccccc3C2)sc2ccccc12 | 4.8*
CCOc1cccc(C(Nc2ccccn2)c2ccc3ccc(C)nc3c2O)c1 (stereo not drawn) | -0.34
O=C(NC(=O)c1ccccc1N1CCCCC1)Nc1ccc(Cl)cc1 | 0.93
CCCCc1ccc(-c2nc3ccccc3c(=O)o2)cc1 | 0.32
CCN(CC)CCn1c(NCc2cccc(Br)c2)nc2ccccc21 | 3.9*
Cc1ccc2nc(Cc3ccc(N)cc3)[nH]c2c1 | 2.7
SMILES | Dicer inh
C/C(=N/O)c1nnc2cc(C)nn2c1C | -1.5
O=c1[nH]c(SCc2ccc(Cl)cc2Cl)nc2ccccc12 | 3.7*
O=C(COC(=O)C1C2CCC(C2)C1C(=O)c1ccccc1)c1ccc(Cl)cc1 (stereo not drawn) | 0.04
Cc1c(Cc2c(F)cccc2Cl)c(=O)oc2cc(O)ccc12 | -0.21
COc1cc(CNCCSc2nnnn2C)ccc1OCc1ccc(Cl)cc1 | 0.32
O=C(Cn1nnc2sc3c(c2c1=O)CCCC3)Nc1ccc(Cl)cc1 | -0.06
O=C1c2cc(S(=O)(=O)O)ccc2-c2ccc(S(=O)(=O)O)cc21 | -0.18
COc1ccc(C2C3=C(CC(C)(C)CC3=O)Nc3nc(N)[nH]c(=O)c32)cc1 (stereo not drawn) | -1
CC(=O)Oc1ccc2c(=O)c(Oc3ccc(Cl)cc3)c(C(F)(F)F)oc2c1 | -0.22
Clc1ccccc1CN1CCN(Cc2c[nH]c3ccccc23)CC1 | 4.5*
Cc1noc(-c2ccc(Cl)cc2)c1NC(=O)NN1CCCCC1 | 0.24
CC1(C)C2CCC1(C)C(N1CCN(Cc3ccccc3)CC1)C2 (stereo not drawn) | 1
